Screening results as filed in PubChem BioAssay.
The full list was thinned out, with hits kept by preference.
TDP-43 rescue – qHTS of TDP-43 Inhibitors: NCGC Sytravon Library Screen; yeast TDP-43 toxicity rescue, BacTiter-Glo growth, 24 h; hit rate 0.45% among 45,000; AID 1347073, 2019; Potency, µM (highest dose often 46.1 µM), usual class: activators; active = well fitted activation curve with a large enough effect; note: nearly all actives have a fitted effect of over 55% in size
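TDP-43-expressing yeast, pregrown in raffinose, seeded at OD600 0.02 in galactose medium with compound for 24 hr at 30 deg C. Growth read by BacTiter-Glo luminescence, so rescue of toxicity appears as activation.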
A number is an active result; n = inactive.

SMILES	TDP-43 rescue
CCOc1ccc(NC(=S)NCc2nc3ccccc3[nH]2)cc1	n
O=C(/C(=C\c1ccccc1)c1nc2ccccc2[nH]1)c1ccc(Cl)cc1	n
COc1ccc(/C=N/NC(=O)Cn2cnc3c2c(=O)n(C)c(=O)n3C)cc1	n
CSc1ccccc1C(=O)Nc1ccc2c(c1)CCC2	n
COc1cc(CN(C(=O)COc2ccc(C)c(C)c2)c2ccccn2)cc(OC)c1OC	n
COc1cccc(CNC(=O)CNS(=O)(=O)c2ccc3nc(C)sc3c2)c1	n
N/C(Cc1ccc([N+](=O)[O-])cc1)=N\OC(=O)c1ccc2ccccc2c1	8.91µM
CCCCOc1ccc(CNC(=O)C2CCN(c3nnc(-n4cccc4CNc4ccc(C)cc4)s3)CC2)cc1	n
O=C(Nc1ccc(F)cc1)C(Cc1ccccc1)n1cccc1 (stereo unspecified)	13µM
CC(C)CCN1C(=O)c2ccccc2CC1(C)C(=O)NC1CCCCC1 (stereo unspecified)	n
COc1ccc(C(=O)NC(=S)N2CCCCC2)cc1[N+](=O)[O-]	n
CCOC(=O)c1ccc(NC(=O)C(CC)Sc2nc3ncccc3o2)cc1 (stereo unspecified)	n
Cc1cc(=O)[nH]c(SCC(=O)Nc2ccccc2[N+](=O)[O-])n1	n
O=C(Nc1ccccc1C(=O)N/N=C/c1ccccc1)c1ccco1	n
O=C(CCNC(=O)c1ccco1)Nc1ccccc1N1CCOCC1	n
CC(O)(c1cccnc1)c1nc(-c2ccc3c(c2)OCO3)cs1 (stereo unspecified)	n
O=C(COc1ccc2ccccc2c1)NNC(=O)C(=O)Nc1ccccc1	n
COc1ccccc1CC(=O)Nc1nc(-c2ccc(F)c(F)c2)cs1	12.6µM
COC(=O)c1cc2oc3ccccc3c2n1Cc1ccc(Cl)cc1	n
C=C(C)CSc1nc2sc3c(c2c(=O)n1Cc1ccccc1)CC(C)(CC)OC3 (stereo unspecified)	n
COCc1cc(C)nc(N/N=C/c2ccc(-c3ccc(Cl)cc3[N+](=O)[O-])o2)c1C#N	n
COc1cccc(C(N)c2nc(-c3cc(F)cc(F)c3)cs2)c1 (stereo unspecified)	n
Cc1ccc(NC(=O)[C@@H]2CCCN2S(=O)(=O)c2ccccc2F)cc1	n
CC(CN1CCOCC1)OC(=O)c1ccc(Br)cc1 (stereo unspecified)	16µM
COc1ccc(NCc2ccc([N+](=O)[O-])s2)c(OC)c1	12.6µM
SMILES	TDP-43 rescue
COc1ccc(-c2[nH]ncc2C(=O)NCc2ccccc2OC)cc1	n
COc1ccc(NC(=O)c2ccco2)cc1NC(=O)c1cc(Cl)ccc1OC	n
NC(=O)C1CCN(S(=O)(=O)Cc2ccccc2Cl)CC1	n
COc1ccc(C(C)(O)c2nc(-c3ccc4c(c3)OCO4)cs2)cc1 (stereo unspecified)	13µM
COc1cccc(Nc2nnc(-c3cc4ccc(O)cc4oc3=O)s2)c1	n
CCCCOc1cccc(C(=O)N(Cc2cccs2)c2ccc(OC)cc2)c1	n
COc1ccc(S(=O)(=O)N(CC(=O)N2CCCCCC2)c2ccccc2OC)cc1	n
COc1ccc(COc2ccccc2C(=O)NCc2ccccc2)cc1F	n
O=C(COC(=O)/C=C/c1ccccc1Cl)NCC1CCCO1 (stereo unspecified)	n
CCOc1cc(-c2nc(C)c(C(C)=O)n2O)ccc1OCC(=O)Nc1ccccc1	11µM
CC1=C(C(=O)NC(C)CCc2ccccc2)C2(CCC(C)CC2)OC1=O (stereo unspecified)	n
COc1ccc(C(=O)NNC(=O)c2ccccc2[N+](=O)[O-])cc1	n
CC(C)CNC(=O)COc1ccccc1[N+](=O)[O-]	n
Cc1cccc(NC(=O)CN2C(=O)C(c3ccccc3)=NC23CCC(C)CC3)c1 (stereo unspecified)	n
O=[N+]([O-])c1cccc(Cl)c1CSc1ccccn1	n
COc1ccccc1CNC(=O)CN1C(=O)c2cccnc2Oc2ccccc21	n
O=C(COC(=O)CCc1ccccc1)NCc1ccc2c(c1)OCO2	n
Cc1ccc(C(=O)N2CCN(c3cnn(C)c(=O)c3Cl)CC2)cc1	n
COc1ccc(Cl)cc1NC(=S)NN1CCOCC1	n
Cc1ccc(-n2nc(C)c3c(C)c(CCC(=O)NCc4ccc(Cl)cc4)c(C)nc32)cc1	n
CCOc1ccccc1NC(=O)CSC1=NN2CCCC(=O)N=C2S1	n
COc1ccccc1Nc1ccc(C(=O)O)cc1[N+](=O)[O-]	n
NS(=O)(=O)c1cccc(NC(=O)COC(=O)CCC2CCCC2)c1	n
COc1nc(Nc2ccc([N+](=O)[O-])cc2)nc(NC2CCCCC2)n1	15.8µM
C/C(=N\Nc1ccc(Cl)c(C(=O)O)c1)c1cccc2ccccc12	n
C/C(=N\Nc1ccc(C(=O)O)cc1)c1ccc2c(c1)Nc1ccccc1S2	11µM
O=C(Nc1ccc2c(c1)CCC2)c1cccc(F)c1	15.8µM
O=C(COC(=O)CCSc1ccc(Cl)cc1)Nc1ccc(F)cc1	11.2µM
